For seven sequences, binding signal results are on record in paper PMC7862700, “An all-to-all approach to the identification of sequence-specific readers for epigenetic DNA modifications on cytosine”.

What all share (test): DAPPL (digital affinity profiling via proximity ligation, sequencing); 10 mM Tris-HCl pH 7.5, 50 mM NaCl, 1 mM DTT, 4% glycerol, room temperature, 30 min; GST-TFs on glutathione beads, 16-mer random dsDNA library, 0.1% formaldehyde crosslink after washing; high values mean tight binding
Holding throughout (settings): protein: recombinant; tags: N-terminal GST; dsDNA, one strand shown

One test has as its target T1, FLI1 (Homo sapiens, UniProt Q01543 1-452).
T1 sequence: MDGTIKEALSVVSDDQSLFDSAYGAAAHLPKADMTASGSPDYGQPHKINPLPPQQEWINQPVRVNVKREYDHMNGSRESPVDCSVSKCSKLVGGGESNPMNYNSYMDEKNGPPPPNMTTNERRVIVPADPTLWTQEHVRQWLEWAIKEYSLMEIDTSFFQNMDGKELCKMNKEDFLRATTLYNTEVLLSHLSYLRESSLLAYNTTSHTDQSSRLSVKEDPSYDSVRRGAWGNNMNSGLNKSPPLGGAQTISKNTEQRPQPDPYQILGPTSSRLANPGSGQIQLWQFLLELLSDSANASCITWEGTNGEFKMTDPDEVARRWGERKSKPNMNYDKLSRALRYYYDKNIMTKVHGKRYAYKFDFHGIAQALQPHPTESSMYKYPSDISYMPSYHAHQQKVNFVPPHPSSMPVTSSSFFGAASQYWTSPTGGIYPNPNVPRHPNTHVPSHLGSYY
In a few lines: (§1)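 Beads coated with glutathione captured GST-fused human transcription factors that had been expressed in yeast, and the factors were then given DNA barcodes and pooled with a tag-only sample. The pools were incubated with 200 nmole of a random double-stranded 16-mer DNA library in Tris/NaCl/DTT/glycerol buffer for 30 min at room temperature, washed, crosslinked with 0.1% formaldehyde and proximity-ligated with BsaI/T4 ligase at 37 °C for 1 h. PCR amplification and Illumina NextSeq500 sequencing came last. Binding signal is each hexamer's read frequency for a factor divided by its frequency for the tag-only sample.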

Another test has as its target T2, ELK1 (Homo sapiens, UniProt P19419 1-428).
T2 sequence: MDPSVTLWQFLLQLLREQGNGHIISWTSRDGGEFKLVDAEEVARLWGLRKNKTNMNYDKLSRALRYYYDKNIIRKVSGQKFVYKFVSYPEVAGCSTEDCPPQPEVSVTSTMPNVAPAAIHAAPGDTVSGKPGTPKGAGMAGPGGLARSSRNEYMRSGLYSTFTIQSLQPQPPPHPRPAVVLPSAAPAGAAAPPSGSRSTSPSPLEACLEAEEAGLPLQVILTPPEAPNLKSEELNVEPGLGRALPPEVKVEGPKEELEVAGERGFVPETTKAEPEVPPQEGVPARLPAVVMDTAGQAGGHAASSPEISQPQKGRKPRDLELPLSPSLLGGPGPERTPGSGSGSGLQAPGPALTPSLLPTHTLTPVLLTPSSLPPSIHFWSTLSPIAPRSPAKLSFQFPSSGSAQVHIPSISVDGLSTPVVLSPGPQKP
A digest of the protocol: as §1

Another test addresses T3, GABPA (Homo sapiens, UniProt Q06546 1-454).
T3 sequence: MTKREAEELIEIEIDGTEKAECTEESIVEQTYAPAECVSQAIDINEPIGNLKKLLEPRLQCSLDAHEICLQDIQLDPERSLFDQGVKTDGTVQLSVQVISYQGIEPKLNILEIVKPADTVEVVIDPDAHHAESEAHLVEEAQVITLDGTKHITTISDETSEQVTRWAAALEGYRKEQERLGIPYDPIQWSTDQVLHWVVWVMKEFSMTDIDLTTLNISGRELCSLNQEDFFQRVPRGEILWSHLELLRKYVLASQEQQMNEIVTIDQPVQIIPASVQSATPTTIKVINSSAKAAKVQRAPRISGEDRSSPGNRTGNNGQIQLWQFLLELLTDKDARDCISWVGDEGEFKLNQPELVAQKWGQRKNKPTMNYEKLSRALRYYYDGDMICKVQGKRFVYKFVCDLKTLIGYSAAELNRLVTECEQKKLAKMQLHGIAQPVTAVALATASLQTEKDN
A digest of the protocol: as §1

The next test has as its target T4, ERG (Homo sapiens, UniProt P11308 1-479).
T4 sequence: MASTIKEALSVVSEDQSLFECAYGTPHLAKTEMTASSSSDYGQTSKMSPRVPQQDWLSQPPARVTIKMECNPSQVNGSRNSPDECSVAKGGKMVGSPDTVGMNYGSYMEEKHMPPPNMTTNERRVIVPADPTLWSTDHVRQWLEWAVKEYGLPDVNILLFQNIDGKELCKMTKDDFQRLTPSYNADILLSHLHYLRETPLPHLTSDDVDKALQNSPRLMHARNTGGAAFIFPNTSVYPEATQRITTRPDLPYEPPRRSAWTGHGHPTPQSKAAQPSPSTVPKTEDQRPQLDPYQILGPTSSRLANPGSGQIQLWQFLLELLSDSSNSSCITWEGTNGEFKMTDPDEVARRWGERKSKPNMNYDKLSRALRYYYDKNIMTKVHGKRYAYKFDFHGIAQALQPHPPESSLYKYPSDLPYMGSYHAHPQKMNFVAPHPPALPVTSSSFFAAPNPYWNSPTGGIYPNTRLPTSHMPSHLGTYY
In a few lines: as §1

For a further test, the target named is ELF1 (Homo sapiens, UniProt P32519 1-619). In a few lines: as §1
In another test the target is T5, EHF (Homo sapiens, UniProt Q9NZC4 1-300).
T5 sequence: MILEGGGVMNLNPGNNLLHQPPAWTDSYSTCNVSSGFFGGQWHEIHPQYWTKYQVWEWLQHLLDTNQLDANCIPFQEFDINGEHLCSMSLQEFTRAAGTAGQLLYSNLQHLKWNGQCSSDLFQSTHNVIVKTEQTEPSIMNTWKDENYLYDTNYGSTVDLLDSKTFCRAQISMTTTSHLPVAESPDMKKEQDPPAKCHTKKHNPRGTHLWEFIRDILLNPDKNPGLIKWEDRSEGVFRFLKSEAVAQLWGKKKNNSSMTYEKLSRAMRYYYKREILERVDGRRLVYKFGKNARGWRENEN
In a few lines:
as §1

In the next test the target is SPI1 (Homo sapiens, UniProt P17947 1-270). A digest of the protocol: as §1
A further test deals with SPIB (Homo sapiens, UniProt Q01892 1-262). A digest of the protocol: as §1
In another test the target is T6, ELK3 (Homo sapiens, UniProt P41970 1-407).
T6 sequence: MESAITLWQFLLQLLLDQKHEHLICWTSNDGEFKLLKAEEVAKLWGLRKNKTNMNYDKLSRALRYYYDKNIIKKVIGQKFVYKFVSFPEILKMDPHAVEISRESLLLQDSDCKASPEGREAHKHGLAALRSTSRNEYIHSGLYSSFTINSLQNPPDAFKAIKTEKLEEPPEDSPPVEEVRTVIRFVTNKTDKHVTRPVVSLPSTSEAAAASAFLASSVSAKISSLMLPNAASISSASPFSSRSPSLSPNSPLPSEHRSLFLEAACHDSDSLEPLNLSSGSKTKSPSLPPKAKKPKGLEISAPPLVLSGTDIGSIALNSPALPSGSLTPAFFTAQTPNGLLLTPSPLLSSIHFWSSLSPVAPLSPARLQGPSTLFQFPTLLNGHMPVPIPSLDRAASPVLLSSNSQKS
A digest of the protocol: as §1

Chain of SPIB (Q01892 whole entry): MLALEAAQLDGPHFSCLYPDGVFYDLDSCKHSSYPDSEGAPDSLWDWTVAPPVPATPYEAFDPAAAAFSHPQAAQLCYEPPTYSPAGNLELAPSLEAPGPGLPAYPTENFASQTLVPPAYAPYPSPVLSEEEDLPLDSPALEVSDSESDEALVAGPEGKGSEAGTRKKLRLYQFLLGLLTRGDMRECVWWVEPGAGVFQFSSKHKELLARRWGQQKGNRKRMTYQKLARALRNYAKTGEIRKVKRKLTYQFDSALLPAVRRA
Chain of ELF1 (P32519 whole entry): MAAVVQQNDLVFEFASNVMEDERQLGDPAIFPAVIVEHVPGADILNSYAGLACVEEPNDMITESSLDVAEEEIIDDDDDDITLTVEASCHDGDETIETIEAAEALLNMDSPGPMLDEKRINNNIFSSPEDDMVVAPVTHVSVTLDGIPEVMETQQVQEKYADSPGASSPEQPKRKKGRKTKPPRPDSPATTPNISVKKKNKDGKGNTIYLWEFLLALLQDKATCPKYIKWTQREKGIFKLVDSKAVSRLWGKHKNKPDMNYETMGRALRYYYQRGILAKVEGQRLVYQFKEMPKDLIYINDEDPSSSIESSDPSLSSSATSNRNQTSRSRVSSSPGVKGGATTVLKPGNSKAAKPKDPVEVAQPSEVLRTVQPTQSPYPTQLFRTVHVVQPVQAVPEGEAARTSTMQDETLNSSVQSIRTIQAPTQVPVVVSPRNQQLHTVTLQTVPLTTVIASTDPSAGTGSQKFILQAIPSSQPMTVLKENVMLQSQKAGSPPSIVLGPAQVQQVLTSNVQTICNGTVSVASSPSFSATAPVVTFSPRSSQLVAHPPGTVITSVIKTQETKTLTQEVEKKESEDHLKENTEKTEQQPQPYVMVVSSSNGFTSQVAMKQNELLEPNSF

CTGATA: the binding signal in the test with FLI1 is 1.15 fold enrichment (6-mer frequency, TF over GST control); with ELK1 it was 1.17 fold enrichment (6-mer frequency, TF over GST control); with GABPA, 1.27 fold enrichment (6-mer frequency, TF over GST control); in the test with ERG, 1.1 fold enrichment (6-mer frequency, TF over GST control); with ELF1, 1.21 fold enrichment (6-mer frequency, TF over GST control); in the test with EHF, 1.26 fold enrichment (6-mer frequency, TF over GST control). In addition, the binding signal is 1.28 fold enrichment (6-mer frequency, TF over GST control) with SPI1; 1.32 fold enrichment (6-mer frequency, TF over GST control) with SPIB; 1.24 fold enrichment (6-mer frequency, TF over GST control) in the test with ELK3.

As for TACACT, the binding signal with FLI1 is 1.41 fold enrichment (6-mer frequency, TF over GST control); with ELK1 it was 1.57 fold enrichment (6-mer frequency, TF over GST control); in the test with GABPA, 1.51 fold enrichment (6-mer frequency, TF over GST control); with ERG, 1.58 fold enrichment (6-mer frequency, TF over GST control); with ELF1, 1.5 fold enrichment (6-mer frequency, TF over GST control); with EHF, 1.62 fold enrichment (6-mer frequency, TF over GST control). Moreover, the binding signal in the test with SPI1 was 1.54 fold enrichment (6-mer frequency, TF over GST control); in the test with SPIB, 1.5 fold enrichment (6-mer frequency, TF over GST control); with ELK3, 1.51 fold enrichment (6-mer frequency, TF over GST control).

AACTTA: the binding signal was 1.28 fold enrichment (6-mer frequency, TF over GST control) with FLI1; 1.24 fold enrichment (6-mer frequency, TF over GST control) in the test with ELK1; 1.32 fold enrichment (6-mer frequency, TF over GST control) with GABPA; 1.18 fold enrichment (6-mer frequency, TF over GST control) with ERG; 1.27 fold enrichment (6-mer frequency, TF over GST control) with ELF1; 1.34 fold enrichment (6-mer frequency, TF over GST control) in the test with EHF. The binding signal was 1.23 fold enrichment (6-mer frequency, TF over GST control) with SPI1; 1.23 fold enrichment (6-mer frequency, TF over GST control) in the test with SPIB; 1.26 fold enrichment (6-mer frequency, TF over GST control) with ELK3.

For the sequence TTGTTT, the binding signal is 1.46 fold enrichment (6-mer frequency, TF over GST control) in the test with FLI1; 1.45 fold enrichment (6-mer frequency, TF over GST control) with ELK1; 1.36 fold enrichment (6-mer frequency, TF over GST control) in the test with GABPA; 1.6 fold enrichment (6-mer frequency, TF over GST control) in the test with ERG; 1.37 fold enrichment (6-mer frequency, TF over GST control) with ELF1; 1.51 fold enrichment (6-mer frequency, TF over GST control) with EHF. Besides, the binding signal is 1.28 fold enrichment (6-mer frequency, TF over GST control) with SPI1; 1.52 fold enrichment (6-mer frequency, TF over GST control) with SPIB; 1.49 fold enrichment (6-mer frequency, TF over GST control) in the test with ELK3.

Consider TTAAGC, for which the binding signal with FLI1 is 1.18 fold enrichment (6-mer frequency, TF over GST control); with ELK1 it was 1.18 fold enrichment (6-mer frequency, TF over GST control); with GABPA, 1.24 fold enrichment (6-mer frequency, TF over GST control); in the test with ERG, 1.15 fold enrichment (6-mer frequency, TF over GST control); in the test with ELF1, 1.18 fold enrichment (6-mer frequency, TF over GST control); with EHF, 1.13 fold enrichment (6-mer frequency, TF over GST control). In addition, the binding signal was 1.1 fold enrichment (6-mer frequency, TF over GST control) with SPI1; 1.08 fold enrichment (6-mer frequency, TF over GST control) with SPIB; 1.18 fold enrichment (6-mer frequency, TF over GST control) in the test with ELK3.

For TCCAAC, the binding signal is 1.22 fold enrichment (6-mer frequency, TF over GST control) in the test with FLI1; 1.24 fold enrichment (6-mer frequency, TF over GST control) with ELK1; 1.22 fold enrichment (6-mer frequency, TF over GST control) with GABPA; 1.16 fold enrichment (6-mer frequency, TF over GST control) with ERG; 1.25 fold enrichment (6-mer frequency, TF over GST control) with ELF1; 1.23 fold enrichment (6-mer frequency, TF over GST control) with EHF. The binding signal with SPI1 is 1.18 fold enrichment (6-mer frequency, TF over GST control); in the test with SPIB, 1.16 fold enrichment (6-mer frequency, TF over GST control); with ELK3, 1.21 fold enrichment (6-mer frequency, TF over GST control).

On to TTACCT, for which the binding signal with FLI1 was 1.12 fold enrichment (6-mer frequency, TF over GST control); with ELK1 it was 1.19 fold enrichment (6-mer frequency, TF over GST control); with GABPA, 1.32 fold enrichment (6-mer frequency, TF over GST control); with ERG it was 1.17 fold enrichment (6-mer frequency, TF over GST control); in the test with ELF1 it was 1.19 fold enrichment (6-mer frequency, TF over GST control); in the test with EHF, 1.31 fold enrichment (6-mer frequency, TF over GST control). The binding signal with SPI1 is 1.19 fold enrichment (6-mer frequency, TF over GST control); with SPIB, 1.4 fold enrichment (6-mer frequency, TF over GST control); in the test with ELK3, 1.22 fold enrichment (6-mer frequency, TF over GST control).
